Assay results taken from publication PMC13494018.
Unmarked numbers belong to inactive results. The rule behind the calls is not given here.

Target: CD276, Q5ZPR3
Sequence (Q5ZPR3 whole entry): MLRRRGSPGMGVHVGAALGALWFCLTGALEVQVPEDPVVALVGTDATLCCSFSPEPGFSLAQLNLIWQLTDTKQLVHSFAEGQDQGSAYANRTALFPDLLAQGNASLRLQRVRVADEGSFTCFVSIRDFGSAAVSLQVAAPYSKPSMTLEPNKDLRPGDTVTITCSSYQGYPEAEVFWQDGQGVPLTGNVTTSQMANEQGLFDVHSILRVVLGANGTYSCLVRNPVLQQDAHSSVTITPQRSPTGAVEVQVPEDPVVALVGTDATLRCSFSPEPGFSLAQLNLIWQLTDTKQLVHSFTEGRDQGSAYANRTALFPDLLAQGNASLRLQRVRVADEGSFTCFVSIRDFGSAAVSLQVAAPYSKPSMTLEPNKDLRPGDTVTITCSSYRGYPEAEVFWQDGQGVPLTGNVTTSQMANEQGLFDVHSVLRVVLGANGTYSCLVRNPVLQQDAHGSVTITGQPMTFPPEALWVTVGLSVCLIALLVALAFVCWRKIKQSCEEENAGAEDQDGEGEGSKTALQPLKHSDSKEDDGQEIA

Binder | binding in a display sort
design_488_244881a1-ba0c-4c08-ad9c-1f64cf93580a_1807_dldesign_0_cycle1_af2pred (protein) AEEEESRRRAEGAKAFLDQILAAAQASASNPAALAALAASAEANAKSVAAAASPEYAKEVRDYAAKVVAQINALAA | not found
design_488_244881a1-ba0c-4c08-ad9c-1f64cf93580a_2450_dldesign_0_cycle1_af2pred (protein) AEERERLTEKARLALEAAESLVAEAERTSPERAAALARSALRFAAEAERYAKEAGDEEIAARAREVRARAEAIL | binds (active)
design_488_244881a1-ba0c-4c08-ad9c-1f64cf93580a_1393_dldesign_0_cycle1_af2pred (protein) SPADEVAARLNALLGAAIKALAADPAAGLALAEEARRLAEELAKKYPTPEVKRVAEAAKKMADAIGAAAQAQLAAAQA | not found
design_488_244881a1-ba0c-4c08-ad9c-1f64cf93580a_2145_dldesign_0_cycle1_af2pred (protein) MKEEEVEKKIEEAAKIAGITMRVLKKLLPDDPFLATQLAMKVAVELGKKVGELAGSEEVEKRAYEAAIEAMMKAAV | not found
design_610_f34cc193-997c-4684-af32-2a8002718429_489_dldesign_0_cycle1_af2pred (protein) EKEKKIKELLEKGLEKMKKAAELTGDPGMQTYLKMAENNVKTNSPKDAAKINAELAKIAAGHAASLDPEAAKLVEEAYKLFKEAAKL | not found
design_488_244881a1-ba0c-4c08-ad9c-1f64cf93580a_1954_dldesign_0_cycle1_af2pred (protein) AAAQEVAQTAAIMDAALIAAKQSPELLKEMMDVAVAHTKASADPAATLAVLKEKAAKIAEEGTPEAAKIAKAAVAEAA | not found
design_610_f34cc193-997c-4684-af32-2a8002718429_742_dldesign_0_cycle1_af2pred (protein) MERAEKLIEKVKEIASLPKSKEEEQEELALKVAEEAAKLTPEEQQKVIQAMLEYAEKSGSTALLRGANRIFAA | not found
design_610_f34cc193-997c-4684-af32-2a8002718429_938_dldesign_0_cycle1_af2pred (protein) SPQAELDAFLGETLETSREISAILEKNRDKVPEEVRNKISDLLNKALSYASKAALGVDPEGAAKAKKYLEEAKKLTEEAVKLA | not found
design_488_244881a1-ba0c-4c08-ad9c-1f64cf93580a_1386_dldesign_0_cycle1_af2pred (protein) DQARKATEAAAKALLAQVERLSEEAVKAAKEDPAEAKRYLEAAEALRDVIAGLADEEIAKEYAAKAKEIIEKARKEVEAYLAAK | not found
design_610_f34cc193-997c-4684-af32-2a8002718429_532_dldesign_0_cycle1_af2pred (protein) MPQAEQAAQAAAKSGESLMKLAESIWSSTPEYRKAHKESILGALEVARDLYEYAAKQGGEEYKKKAEEAKAKYKEVKETL | not found
design_488_244881a1-ba0c-4c08-ad9c-1f64cf93580a_2241_dldesign_0_cycle1_af2pred (protein) GAALLAQAQALMKAANATAAAGDTATAAAAWADAAKKLAELAKEAAKEDPAYAATIQAMADMSKYIAEQAKA | not found
design_488_244881a1-ba0c-4c08-ad9c-1f64cf93580a_2117_dldesign_0_cycle1_af2pred (protein) AAEEFAKKEAEKAAEVAKTGTPEEAKKAATKLAKKVADAFGVGEALRMLAIAMKMVADDPAKVAAMRAAAAEVQRAAL | not found
design_610_f34cc193-997c-4684-af32-2a8002718429_113_dldesign_0_cycle1_af2pred (protein) AAAAAAAAEKAAAVAAIKEIAEAAKAHAATVGFRALAASAATVVRLAEQGLWTPEGVKKALEVLKAIYEAELAALKAAAA | not found
design_488_244881a1-ba0c-4c08-ad9c-1f64cf93580a_2479_dldesign_0_cycle1_af2pred (protein) SEEYIKEAEKLLKEAKEVAAVAKASGDPVALRGAAAFADAVKQVALAKAKKASEEVAKKLEEIAKEAEKLAKELRAAAAA | not found
design_488_244881a1-ba0c-4c08-ad9c-1f64cf93580a_1793_dldesign_0_cycle1_af2pred (protein) EAEELLARARAVEERGAELAAAAEALASVPGAASLKAHVAQALRAAQQAREAVADPEEATRLLRAAEASLRNAELVLEGMKIQAA | not found
design_610_f34cc193-997c-4684-af32-2a8002718429_743_dldesign_0_cycle1_af2pred (protein) EEEEKKKKAKEYVEKAKKLAEQAAKSTVEQAHQYLGQAVELAAKVHELGVLPEEANKVLAQASANALALA | not found
design_488_244881a1-ba0c-4c08-ad9c-1f64cf93580a_2213_dldesign_0_cycle1_af2pred (protein) AEAQAALIAAKGYYYLAQSYYTHVANNPSLPAEEKKQAAKNAKEAAEKAEEYAKKAGPEAQPYAEKAKKYAEETKKLAEEYA | not found
design_610_f34cc193-997c-4684-af32-2a8002718429_291_dldesign_0_cycle1_af2pred (protein) AEERAKELAEELKELLAKAVADPSKAGEYLGRALELLAELQALAAEHPEVAPYAEEAHRALGAGNKALLAAIAA | not found
design_488_244881a1-ba0c-4c08-ad9c-1f64cf93580a_1644_dldesign_0_cycle1_af2pred (protein) KEAVVREAGEALEELLRYASRIDPAEGARLVAEASRILRQAVLGDEEEAEEARERVERLREEARERAEAA | not found

Binder | binding in a display sort
design_610_f34cc193-997c-4684-af32-2a8002718429_136_dldesign_0_cycle1_af2pred (protein) SLNGTAGAGIVELLKALAEAQKWKALDPEFFGAAAKEIAAETAAAAQAAVAGDYEAAIAEVKAGKAVAEKAKKHAAEIA | not found
design_610_f34cc193-997c-4684-af32-2a8002718429_112_dldesign_0_cycle1_af2pred (protein) MEEVKEEVIKVIEEAAAKAKKAIEADPSTAWAHASAAYATASKAIIANAPKLSPEEMTEVGEVFLKNMKELTEHAKAVAAA | not found
design_610_f34cc193-997c-4684-af32-2a8002718429_895_dldesign_0_cycle1_af2pred (protein) SSAEALARRTAEAMVRLAERRIREAAEEGLEKARETAEKWARFAEEALPPEVGAETAKRIREAAERIVRRKEEE | not found
design_488_244881a1-ba0c-4c08-ad9c-1f64cf93580a_1921_dldesign_0_cycle1_af2pred (protein) DKATLAAQAQAVVNATKIAVEAAEKAIKEGDKEAAKKAAEGLKQMVEVAEAMAKQLEAAGADQAVIDAVKEAAEAAKKAAEKAEKFA | not found
design_610_f34cc193-997c-4684-af32-2a8002718429_824_dldesign_0_cycle1_af2pred (protein) DALVAEARRLLQEAARLLGTGSAAYIAGDKAAAVAAFKEAIGLAKKALELAKAAGDEALAASAQGLIELAEGLLAAAEA | not found
design_488_244881a1-ba0c-4c08-ad9c-1f64cf93580a_1769_dldesign_0_cycle1_af2pred (protein) GEEAKKLKEKADELFAKAKAVLEDPTATKEELTEAAIYASEAAVLYLKAAGLASPEEREEYLKKAVEASKIAIELAAKA | not found
design_488_244881a1-ba0c-4c08-ad9c-1f64cf93580a_2073_dldesign_0_cycle1_af2pred (protein) GSMEELKERAKRIFEEANRVLARASRVATANPAALPLASRAIAEAVRAQELANEALKTDPETGKELLERAEEELREARRYLEEAEAA | not found
design_610_f34cc193-997c-4684-af32-2a8002718429_692_dldesign_0_cycle1_af2pred (protein) SAARAAAAAAVHAKVYAVLEKQAEEALKKAAEVAKKLGDEKFYKEAKKEAEEAKKLAKESPGEGLKAITELKQKVKEAAKKAEA | not found
design_610_f34cc193-997c-4684-af32-2a8002718429_661_dldesign_0_cycle1_af2pred (protein) AKAQAEAQLAQGQKLLEQAKKNLASGKNAVAALSNARGAYVLFQGAAYIAAKTDPELAKKAKEAAKQAEELAKQAQAAIAAA | not found
design_610_f34cc193-997c-4684-af32-2a8002718429_868_dldesign_0_cycle1_af2pred (protein) DALAKAQKQAKATAEEAKKKAEEAKAAGNSAAAQMYENGAKVAEEGAKGDLKTVKAAIERGKTLIKAGDAIAAA | not found
design_610_f34cc193-997c-4684-af32-2a8002718429_328_dldesign_0_cycle1_af2pred (protein) MEAAKAAVEAARAEADALLAAAEASPDPGEATALAVDALRTVSAARREIEATYGPEAGALADAVLAEVRARVAALNRRLIA | not found
design_488_244881a1-ba0c-4c08-ad9c-1f64cf93580a_2397_dldesign_0_cycle1_af2pred (protein) AVAAAEQRVKEAAAKVAKALADEPFDVIYAAIMKEGEKIGKETGLEKQIKAEAVKEAQAAFVARAKAQIAAA | not found
design_610_f34cc193-997c-4684-af32-2a8002718429_921_dldesign_0_cycle1_af2pred (protein) AEAVAVAAMLGLLRNAADHPESAEKLAEIARDMALATGVPAEKVKEVFEEGARYAREKGNEEAAKIIEEKGEEAVKAAKAA | not found
design_610_f34cc193-997c-4684-af32-2a8002718429_1045_dldesign_0_cycle1_af2pred (protein) MTPGELGELALEALRLAAEAARLAAEDPRFAPAAAAFRAAFIEIARGGDPEEALRLYEEGLRLYEAALAAWRAA | not found
design_488_244881a1-ba0c-4c08-ad9c-1f64cf93580a_2417_dldesign_0_cycle1_af2pred (protein) SAALEAAKQAYDDAAKAAEEAAKDPAVAETAAAAKKSLKAFADEMTAFIKASTDEADKQAAADTLKLYAKNITNQLKAAAAAA | not found
design_488_244881a1-ba0c-4c08-ad9c-1f64cf93580a_1684_dldesign_0_cycle1_af2pred (protein) AAATAQAKADAAKAKAAVESGQDTSALATGHLLRAYSLDPAVADATLAELKALAAGRGTAVATQAIANFAAGVA | not found
design_488_244881a1-ba0c-4c08-ad9c-1f64cf93580a_1486_dldesign_0_cycle1_af2pred (protein) SAAGQLALDTAKTFMQQAKELAKQDPQLALAALQSAKLAADGAIADPATAAQGKALKAEVKAQEAAVKAAAAAAA | not found
design_610_f34cc193-997c-4684-af32-2a8002718429_954_dldesign_0_cycle1_af2pred (protein) MEEAKEKAEEAKKEAKEAIEKLRKVAEKAKAHPDGAEIQRRVDIAVAAVKGLLKNAEASPNPEDSLKIYEVAKELAEAERERVEAILK | not found
design_610_f34cc193-997c-4684-af32-2a8002718429_285_dldesign_0_cycle1_af2pred (protein) LAAEVAAAEAAAAAAAAAAKALGATATAAALRAMAEDAARSTPEEAAAARDFAEAMLTVLTARLAAAKAAAA | not found
